# Ba/F3 V617F tox: reduced viability of JAK2V617F-dependent Ba/F3 cells, primary screen, JAK2V617F inhibitor project, cell-based, Ba/F3 EpoR-JAK2V617F, luminescence; inhibition, % at 5.6 µM; actives 1.1% (n = 220,000); ATP luminescence; AID 1446, 2008;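 active = inhibition above the campaign mean plus 3 SD over all tested compounds, cut at about 24% in these data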;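 also: cytokine-independent growth of Ba/F3 cells driven by EpoR plus mutant JAK2; 0% = DMSO-treated cells and 100% = JAK inhibitor I control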
# aSyn 5UTR inh: MLPCN primary screen, SNCA 5' untranslated region. actives 0.82% (n = 300,000). AID 1813, 2009. inhibition, % (tested at 7.5 µM). alpha-synuclein 5'UTR reporter, inhibitor activity; in the data active = inhibition above about 60%;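 also: H4 neuroglioblastoma cells stably carrying SNCA 5'UTR luciferase fusion; 0% = DMSO wells and 100% = positive control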
# KLF5 inh: KLF5 expression inhibitors, primary screen, DLD-1 cells, luminescence | inhibition, % at 5 µM | AID 1700, 2009 | DLD-1 KLF5 promoter-luciferase reporter | actives 0.23% (n = 290,000);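 active = inhibition above a per-plate limit of that plate's mean compound inhibition plus 3 SD, cut at about 60% in these data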;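 also: 0% = DMSO wells and 100% = LY294002 at 200 µM; higher means less KLF5 promoter-driven luciferase light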
# IEC-6 tox: cytotoxicity in IEC-6 intestinal epithelial cells, primary screen, cytotoxicity control for KLF5 inhibitor project, cell-based, luminescence | actives 0.78% (n = 290,000) | inhibition, % at 5 µM | IEC-6 cytotoxicity, luminescence viability | AID 1825, 2009; in the data active = inhibition above about 22%;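 also: 0% = plate median of test compound wells and 100% = cytotoxic reference compound wells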
# APP 5UTR inh: inhibitors of APP translation via 5'UTR reporter, primary screen, APP 5'UTR luciferase, SH-SY5Y cells; SH-SY5Y APP 5'UTR-luciferase reporter, luminescence; AID 1285, 2008; actives 0.82% (n = 190,000); inhibition, % at 2 µM;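 active = inhibition above a set limit, derived from the sample mean plus 3 SD, cut at about 45% in these data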
# BaF3 parental: parental Ba/F3 cell viability inhibition, counter-screen for JAK2V617F inhibitor project, murine pro-B, CellTiter-Glo luminescence | CellTiter-Glo ATP luminescence | inhibition, % at 5.6 µM | actives 1.1% (n = 220,000) | AID 1486, 2009;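 active = inhibition above a per-campaign cutoff, the mean inhibition of all tested compounds plus 3 SD, cut at about 27% in these data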;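 also: 0% = DMSO wells and 100% = JAK Inhibitor I control wells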
# The depositor's hits bear a star; . = no result shown. Most compounds without a hit are left out; they make up all but 2.1% or so of the library.
SMILES,Ba/F3 V617F tox,aSyn 5UTR inh,KLF5 inh,IEC-6 tox,APP 5UTR inh,BaF3 parental
Clc1ccccc1N1CCN(Cc2c[nH]c3ccccc23)CC1,.,64*,.,.,.,.
O=C(CN1C(=O)/C(=C\c2cccc(Cl)c2)Oc2ccccc21)N1CCN(c2ccccn2)CC1,1,6,-39,3,11,9
COC(=O)C(c1ccccc1)C(C(=O)OC)c1ccccc1 (stereo unspecified),.,17,-21,-12,.,.
CCCCC[n+]1cccc2c3ccccc3ccc21,100*,26,49,14,16,77*
CCC1CCCCN1S(=O)(=O)c1ccc(NC(=O)c2ccncc2)cc1 (stereo unspecified),.,-27,-25,7,.,.
COc1ccnc(N=CNOCc2ccc(F)cc2Cl)c1C#N,-4,-56,-12,-2,82*,1
O=C(c1ccccc1)N1CCC(c2nc(-c3ccc(S(=O)(=O)NCC4CCCO4)cc3)no2)CC1 (stereo unspecified),3,28,-19,2,.,5
Cc1nc2ncccn2c1-c1csc(Nc2ccccc2)n1,-1,-16,-29,4,6,2
O=C(CNS(=O)(=O)c1ccccc1)Nc1ccc(C(F)(F)F)cc1,-2,-2,-57,-3,68*,3
CC(=O)c1ccc(OCC(=O)NC2CCCN(Cc3ccccc3F)C2)cc1 (stereo unspecified),.,14,-4,-4,.,.
COc1cc(C(=O)Nc2nc(C)c(Cc3ccc4c(c3)OCO4)s2)cc(OC)c1OC,82*,-25,-7,16,86*,74*
COc1cc(OC)cc(-c2nnc(SCC(=O)Nc3cc(C)on3)o2)c1,1,.,-19,-5,-8,95*
O=C(c1ccc2ncsc2c1)N1CCN(c2ccccc2Cl)CC1,7,-33,-58,-3,-9,11
COc1ccc(C=C2C(=O)c3ccccc3C2=O)cc1O,-1,-4,-18,12,-9,3
Cc1ccc(OCC(=O)Nc2sc3c(c2C#N)CC(C)(C)NC3(C)C)cc1,-1,-7,-55,-4,26,7
CCC(O)C1CCN(C(=O)c2cc(COc3ccc4ncccc4c3)on2)CC1 (stereo unspecified),47*,9,42,14,4,68*
O=C(Nc1ccccc1)Nc1cccc(Cl)c1Cl,-2,-237,-15,7,-55,5
c1ccc(Sc2ccccc2CN2CCCC2)cc1,.,85*,.,.,.,.
NC(=S)n1[nH]c(-c2ccc([N+](=O)[O-])cc2)c(N=Nc2ccccc2[N+](=O)[O-])c1=O,2,.,4,8,14,46*
COc1ccc2cc(-c3cc(C(=O)O)c4ccccc4n3)ccc2c1,13,78*,41,3,-84,15
CCc1ccc(NC(=O)C(NS(=O)(=O)c2ccc3c(c2)CCN3C(C)=O)C(C)C)cc1 (stereo unspecified),.,-15,-24,-4,.,.
Cn1c(-c2ccccn2)[n+](C)c2ccccc21,8,-1,-37,0,-1,17
CC1=CCC2COC(c3ccc[n+](Cc4ccccc4)c3)C1C2 (stereo unspecified),46*,-17,6,-2,-16,67*
O=C(Cc1c(F)cccc1Cl)Nc1nccs1,.,5,1,3,.,.
Cc1nn(-c2ccccc2)c(Cl)c1C(=O)NCC(C)C,-5,-12,-41,-5,77*,-1
SMILES,Ba/F3 V617F tox,aSyn 5UTR inh,KLF5 inh,IEC-6 tox,APP 5UTR inh,BaF3 parental
Cc1ccc(C(=O)Nc2cc3ccccc3oc2=O)cc1,-1,111*,-77,-2,66*,4
Cc1c(NC(=O)C(C)OC(=O)/C=C/c2ccc(OC(F)F)cc2)c(=O)n(-c2ccccc2)n1C (stereo unspecified),.,6,.,.,.,.
COC(=O)c1ccc(/C=N/OCC(=O)NCc2ccc(F)cc2)cc1,5,2,-9,1,-11,12
Cn1cc(/C=N/n2cnc3scc(-c4ccccc4)c3c2=O)c2ccccc21,2,66*,-27,1,92*,5
CCC(C)N(C(=O)COC(=O)COc1c(C)cc(C)cc1C)C1CCS(=O)(=O)C1 (stereo unspecified),.,3,.,.,.,.
COc1ccccc1C1CCCN1Cc1nc(-c2ccc(C)s2)oc1C (stereo unspecified),-5,34,-5,-2,-16,2
O=C(O)c1[nH]c2ccc([N+](=O)[O-])cc2c1-c1ccccc1,-3,-9,5,-1,.,1
N#CCCN=C(NS(=O)(=O)c1ccccc1)c1ccccc1,.,29,-15,0,.,.
CC(C)CC(=O)Nc1cccc(-c2nc3ncccc3o2)c1,.,-12,-27,5,.,.
Cc1ccc(N2CC(O)(c3cccs3)[N+]3=C2CCCC3)cc1 (stereo unspecified),9,-2,-7,4,-4,45*
COCCCNC(CC(=O)Nc1cc(C)cc(C)c1)C(=O)O (stereo unspecified),.,11,.,.,.,.
COc1ccc(-c2cc(CCCC(=O)NCCc3ccccc3)no2)cc1,0,-52,-45,5,.,4
CCCCCOc1ccc(Br)cc1CSC(=N)N,60*,28,25,49*,63*,47*
CCOC(=O)N1CCC(NC(=O)c2ccc3c(c2)sc2nc(-c4ccc(OC)cc4)cn23)CC1,0,-98,-2,2,-1,27*
Cc1ccc(-c2cc3cccc[n+]3cc2-c2ccc(C)cc2)cc1,96*,51,15,28*,6,79*
Cc1ccc2nc(N(CCCN(C)C)C(=O)c3cc(-c4cccs4)nc4ccccc34)sc2c1,.,67*,-16,7,.,.
COc1cccc(OCCNC(=O)c2cccc(OC)c2)c1,-6,21,-20,8,45*,1
Cc1nc2ccccc2n1CC(O)COCC1CC=CCC1 (stereo unspecified),-5,-25,-11,4,13,5
O=C(NCCCCNC(=O)c1ccc(Cl)s1)c1ccc(Cl)s1,-4,3,-28,-1,-1,0
Nc1nc(SCC(=O)c2cccs2)n[nH]1,4,27,-3,2,-11,6
COc1ccc(-c2cc(C(=O)Nc3c(F)cc(F)cc3Br)no2)cc1,.,-23,-41,-9,.,.
Cc1cc(NC(=O)CSc2nnc(C3CC3)n2N)c([N+](=O)[O-])cc1C,2,5,-5,1,0,81*
CCOc1ccc(C(=O)Nc2cc(C)ccn2)cc1,8,65*,44,12,-186,9
